# Most compounds without a hit are left out; they make up all but 14% or so of the library.
# Giardia FBPA inh = inhibitors of Giardia lamblia fructose-1,6-bisphosphate aldolase; purified Giardia FBPA; AID 2451; 290,000 compounds, 0.71% hits; Potency, µM (doses to about 59.6 µM), without a hit: at the top dose activity, negative = inhibition, actives largely listed as inhibitors; A8B2U2; further: potency means the concentration at half of the fitted maximal effect; on the % scale 0 is the no-effect control and ±100 the full control effect; nearly all actives have a fitted effect of over 55% in size
#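 Giardia FBPA (40 nM reagent) was preincubated 10 min at RT with compound (up to 57.5 uM final), then substrate plus GAPDH/TPI/NAD/arsenate coupling system with diaphorase/resazurin was added; resorufin fluorescence (525/598 nm) was read after 20 min.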
# Shiga toxin inh = blocks Shiga toxin action in Vero cells; Vero cells, Shiga toxin protein synthesis inhibition reporter; inhibition, % at 38.7 µM; 290,000 compounds, 9.2% hits; in the data active means inhibition mostly above about 28%, no sharp cut-off; inactive means mostly below about 43%; further: 0% is about no effect
# NS1 function inh = inhibitors of influenza NS1 protein function | Potency, µM (highest dose often 46.1 µM), inactives show at the highest dose activity, positive = more growth | 270,000 compounds, 0.4% hits; calls by dose curve; further: potency means the concentration at half of the fitted maximal effect; actives are rising curves; nearly all actives have a fitted effect of over 50% in size
#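 S. cerevisiae expressing influenza A NS1, grown in glucose, washed, then diluted 1:100 into pH 6.0 -URA galactose medium with 23 nl compound. Growth recovery read as OD600; NS1-free strain serves as control.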
# LmPK inhibitor = inhibitors of Leishmania mexicana pyruvate kinase; Potency, µM (highest dose often 57.5 µM), inactives show at the top dose activity change, negative = inhibition, actives largely listed as inhibitors; purified LmPK, Kinase-Glo ATP luminescence, 1 h; 290,000 compounds, 0.37% hits; further: potency means the concentration at half of the fitted maximal effect; on the % scale 0 is the no-effect control and ±100 the full control effect
# Target sequence (Q27686 whole entry, looked up): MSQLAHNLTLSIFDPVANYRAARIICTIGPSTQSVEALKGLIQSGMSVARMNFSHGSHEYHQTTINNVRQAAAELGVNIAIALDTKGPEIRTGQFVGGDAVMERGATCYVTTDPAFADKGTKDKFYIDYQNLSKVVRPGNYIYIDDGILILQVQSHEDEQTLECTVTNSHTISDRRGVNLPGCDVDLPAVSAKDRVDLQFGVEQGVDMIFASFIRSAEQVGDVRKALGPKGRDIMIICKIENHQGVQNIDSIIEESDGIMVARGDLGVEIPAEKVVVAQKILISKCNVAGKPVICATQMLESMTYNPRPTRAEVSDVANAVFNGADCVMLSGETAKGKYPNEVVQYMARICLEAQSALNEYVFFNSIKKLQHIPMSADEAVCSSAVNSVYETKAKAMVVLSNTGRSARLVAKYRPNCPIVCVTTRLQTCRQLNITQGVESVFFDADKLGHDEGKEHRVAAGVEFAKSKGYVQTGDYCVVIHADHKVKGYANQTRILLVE
#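 Purified LmPK (0.1 nM) with 0.5 mM PEP and 0.1 mM ADP in imidazole buffer pH 7.2 with MgCl2/KCl, 1 h at room temperature. ATP formed was read by luciferase luminescence and normalized to no-enzyme and uninhibited controls.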
# CHX counter = affects cycloheximide protein synthesis inhibition readout, counter-screen; cell reporter, cycloheximide protein synthesis inhibition counterscreen; max response, %; 300,000 compounds, 12% hits; AID 2314; in the data active means max response mostly above about 13%, no sharp cut-off; inactive means mostly below about 14%; further: read at 38.3 µM for the half of the compounds with a filed dose; 0% is about no effect
# * marks the source's active call; other numbers are inactive results; i = inactive; u = inconclusive; x = no result given; + = active, no number; ! = a repeat was not active; [ ] = remark or other dose. Unless noted, the call rests on the fitted dose curve; in most records, active means well fitted curve in the direction sought with a large enough effect; inconclusive means small, poorly fitted or top-dose-only effect, or another doubt; inactive means no such curve, though single readings can be large; an effect the other way counts as inactive or inconclusive.
SMILES,Giardia FBPA inh,Shiga toxin inh,NS1 function inh,LmPK inhibitor,CHX counter
Nc1c(C(=O)Nc2ccc3c(c2)OCCO3)nnn1CCc1ccccc1,-9.8%,55.7*,-10.3%,13.1%,19.6*
Cc1cccc(C(=O)NC2=NCCS2)c1,-2.5%,56.4*,-1.2%,-27.5%,35.3*
CC1=NN(C(N)=S)C(=O)C1N=Nc1c(Cl)cc([N+](=O)[O-])cc1Cl (centres undefined),19.8%,27.4*,-115.1%,-11.2%,18.0*
Cc1ccc(-n2c(C)nc3cc(Cl)ccc3c2=O)nc1,0.4%,63.1*,-1.7%,-0.7%,28.2*
CCOC(=O)N/N=C\c1cccc(OC)c1,-3.8%,71.6*,2.9%,-6.3%,41.7*
CS(=O)(=O)c1cccc(C(=O)Nc2ccc3c(c2)OCCCO3)c1,-16.3%,58.6*,4.5%,4.1%,34.8*
CCN(CC)C1CC(=O)N(c2cccc(Cl)c2)C1=O (centres undefined),12.1%,x,-126.3%,-1.4%,-4.0
Cc1cc(Cn2nnnc2-c2ccncc2)cc(C)c1O,2.3%,-12.6,3.3%,3.7%,-2.5
O=C(O)c1ccccc1-c1ccccc1C(=O)Nc1ccc2c(c1)Cc1ccccc1-2,x,x,5.0%,x,x
Cc1nn(C)c(C(=O)N/N=C/c2cccc3ccccc23)c1Cl,-26.7%,42.9*,8.7%,0.9%,10.7*
C[C@H](CCC(=O)O)[C@H]1CC[C@@H]2[C@@H]3CC[C@H]4C[C@@H](O)CC[C@@]4(C)[C@@H]3C[C@H](O)[C@@]21C,x,x,6.1%,x,x
Cc1ccc(C(=O)Nc2nnc(C)s2)o1,-1.8%,-3.4,-3.2%,-4.3%,9.9
Cc1cccc(C)c1NC(=O)N1CC=CCC1,-4.3%,-8.9,1.1%,-0.1%,3.2
O=C(OCc1nc2ccccc2s1)c1ccccc1O,0.1%,57.6*,x,u,66.6*
CCn1c(O)c(/C=N/NC(=O)c2ccccc2)c(=O)[nH]c1=S,-17.1%,44.2*,-5.1%,-0.1%,31.4*
COC(=O)NC(/C(C(=O)OC)=C(\C)NCc1ccccc1)c1cccc(C)c1 (centres undefined),-0.9%[12.9 µM],x,x,x,x
COc1ccc(/C(C)=N/OCC(=O)Nc2nc3ccccc3s2)cc1,-9.2%,-1.7,10.5%,3.0%,12.1*
Cc1c(C(=O)O)sc2ncn(C)c(=O)c12,10.3%,-0.4,3.5%,-2.4%,-2.0
Cc1[nH]c(=O)c(C#N)c(C)c1CCC(=O)Nc1cc(S(C)(=O)=O)ccc1Cl,-12.5%,-7.5,9.4%,4.6%,-4.1
COc1ccc(/C=N/NC(=O)c2cc(C)oc2C)cc1OCc1ccccc1,-3.4%,31.6,-0.7%,0.3%,12.3*
O=C(CSCc1ccc(Br)cc1)NCCc1ccccc1,9.2%,1.6,-51.7%,-3.5%,-2.6
Cc1ccc(/C=C/C(=O)Nc2ccc([N+](=O)[O-])cc2)o1,-25.4%,74.8*,-9.9%,u,35.5*
Cc1cccc(/C=C/c2ccccc2)n1,-7.5%,x,-4.1%,x,x
CCOC(=O)C1(Cc2cccc(OC)c2)CCCN(C(=O)c2cc(C)[nH]n2)C1 (centres undefined),0.0%,-14.3,6.3%,7.7%,-5.4
C/C(Cl)=C/CSc1nn2c(=O)c3ccccc3nc2s1,5.1%,61.8*,-65.0%,-0.4%,40.9*
SMILES,Giardia FBPA inh,Shiga toxin inh,NS1 function inh,LmPK inhibitor,CHX counter
Cc1ccc(-n2c(=O)[nH]cc(C(=O)Nc3ccc4c(c3)OCCO4)c2=O)cc1,17.1%,5.3,-9.7%,1.0%,-3.8
O=C(Nc1ccccn1)c1cc2ccccc2cc1O,-7.7%,95.7*,-6.2%,0.6%,30.6*
Clc1ccc2c(c1)N(CCCN1CCCC13CCCCC3)c1ccccc1S2,x,x,-8.3%,x,x
CC(/C=C\c1ccccc1)=C/C(=O)O,14.6%,14.9,-46.6%,-19.5%,6.7
COC(=O)c1cc(C(=O)Nc2cc(C)on2)cc([N+](=O)[O-])c1,-0.1%,x,7.0%,-10.6%,-2.2
CC1CCN(CC(C)OC(=O)c2ccc3c(c2)OCCO3)CC1 (centres undefined),2.6%,28.1,-0.8%,1.2%,22.7*
CCOC(=O)c1c(NC(=O)/C=C/c2ccc(C)o2)sc(C)c1C,-0.5%,-9.3,4.7%,-5.7%,-4.0
Cc1ccc(NC(=O)Cn2nnc(C(=O)Nc3ccc(C)c(C)c3)c2N)cc1,6.7%,3.7,8.7%,-1.2%,14.7*
Cn1cnnc1SCC(=O)Nc1ccc(Br)cc1F,3.0%,-3.1,0.1%,2.7%,-3.0
Cc1cc(=O)[nH]c(SCC(=O)Nc2nc3ccccc3s2)n1,-22.5%,22.2,x,-6.1%,8.9
CCCCCCOc1ccc(N2C(=O)CC(N3CCN(CCN=CC4C(=O)CC(C)(C)CC4=O)CC3)C2=O)cc1 (centres undefined),-0.2%,-9.8,x,0.1%,-5.6
CCSc1nc(N)c2c3c(sc2n1)CCC3,0.1%,61.2*,-1.7%,-2.2%,21.1*
N#Cc1cc2cc3c(cc2nc1SCC(=O)N1CCOCC1)OCCO3,x,74.2*,7.7%,-5.5%,51.8*
CN(C)c1cccc(C(=O)NCc2ccccc2Cl)c1,-2.7%,44.7,1.5%,3.1%,19.4*
O=C(/C=C/c1ccc(O)c(O)c1)O[C@H](Cc1ccc(O)c(O)c1)C(=O)O,u,12.4,5.62µM*,20.7%,0.3
Cc1cc(C)n(C(=O)c2ccc(Cl)c(F)c2F)n1,-0.5%,-1.4,0.2%,2.6%,-1.0
Fc1ccc(N/N=C/c2ccc(N3CCOCC3)cc2)c(F)c1,-6.2%,75.1*,-0.2%,-1.8%,34.0*
O=C1CCCC=C1[C@@H](O)COCc1ccccc1,-2.0%[12.9 µM],x,x,x,x
C/C(=N\NC(=O)c1ccc(N2CCCC2=O)cc1)c1ccncc1,-2.5%,0.7,12.1%,-0.8%,-3.3
CN(CCC#N)C(=O)COC(=O)c1ccc2[nH]c3c(c2c1)CCCC3,-6.3%,29.8,x,1.0%,23.7
COc1ccc(N2CCN(C(=O)c3ccc(NS(=O)(=O)c4cccs4)cc3)CC2)cc1,-3.7%,63.4*,x,5.4%,26.8*
CC(=O)Nc1ccc(N=c2cc([N+](=O)[O-])cc(Cl)n2O)cc1,-2.9%,-7.5,3.6%,-8.4%,-4.8
O=c1[nH]c(Cc2ccccc2)nc2c1oc1ccccc12,-1.5%,-12.6,4.5%,-3.2%,4.0
COc1ccc(/C(N)=N/OC(=O)c2cccc([N+](=O)[O-])c2C)cc1,-1.6%,33.2,-4.6%,-5.4%,-2.3
O=C(CCC(=O)c1cccs1)Nc1ccc(N2CCCCC2)cc1,-3.9%,86.2*,x,-2.9%,44.8*
SMILES,Giardia FBPA inh,Shiga toxin inh,NS1 function inh,LmPK inhibitor,CHX counter
COC(=O)Cc1ccc(OCc2ccc(Cl)nc2)cc1,-11.5%,51.7*,10.0%,-27.2%,37.4*
CCN(CC)S(=O)(=O)c1ccc(C(=O)Nc2ccc3c(c2)OCCO3)cc1,-5.4%,38.3,-5.7%,-2.7%,20.2*
COc1ccccc1NC(=O)Nc1c(C)nn(C)c1C,-1.1%,-8.0,x,-2.8%,6.4
CCCCCCNC(=O)c1ccc(Br)o1,0.7%[89.2 µM],+!,-29.4%,3.2%,33.1*!
CCCCCCCC(=O)N/N=C(\C)c1ccc(N)cc1,2.9%,-16.9,x,18.5%,9.5
COc1cc(C(CC(=O)Nc2cccc(C)n2)N2Cc3ccccc3C2=O)cc(OC)c1OC (centres undefined),-5.1%,2.6,7.1%,7.1%,-1.2
COc1ccc(-c2cc(C(=O)N3CCN(c4ccccc4)CC3)no2)cc1OC,-4.2%,27.7,-4.1%,0.4%,6.3
COc1ccc(C(=O)Nc2cccc(NC(=O)c3cccs3)c2)cc1,2.9%,20.3*,-5.6%,-2.6%,24.7*

# Screening results: PubChem BioAssay, National Center for Advancing Translational Sciences (NCATS)
